The source of these data is PubChem BioAssay (NCI).

Structures are written as SMILES. The panel holds about 83,000 compounds, 20% with a hit somewhere; the sample as a whole holds those more often.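 Activity criterion: percent growth below 10, measured after cells in 96-well plates were exposed to a single compound concentration for 48 hours.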 Unmarked numbers belong to inactive results. Calls of active or inactive are those of the source.

Some test systems named below: RPMI-8226 leukemia; OVCAR-8 ovarian; OVCAR-5 ovarian; OVCAR-4 ovarian; SK-OV-3 ovarian; IGROV1 ovarian; OVCAR-3 ovarian; HS 578T breast; NCI/ADR-RES ovarian; T-47D breast; BT-549 breast; MDA-MB-435 melanoma; SW-620 colon; MCF7 breast; HCT-116 colon; KM12 colon; HCC-2998 colon.
Holding throughout (test): NCI-60 one-dose screen, 48 h (100 = growth as untreated, 0 = no growth, -100 = all killed)
What all share (details): 10 µM unless noted

For `O=c1c2ccccc2n(CC(O)CN2CCCC2)c2c(Br)cccc12` (centres undefined), the growth was 44.9% with RPMI-8226 leukemia; 94.1% in the test with OVCAR-8 ovarian; 76.3% in the test on OVCAR-5 ovarian; 108% in the test with OVCAR-4 ovarian; 101% in the test with SK-OV-3 ovarian; 93.3% in the test on IGROV1 ovarian. Moreover, the growth is 106% in the test on OVCAR-3 ovarian; 98.9% in the test with HS 578T breast; -14.8% (active) with NCI/ADR-RES ovarian; 93.4% in the test with T-47D breast; 92.2% in the test on BT-549 breast; 86.8% with MDA-MB-435 melanoma. The growth in the test on SW-620 colon is 94.9%; in the test on MCF7 breast, 92.9%; in the test on HCT-116 colon it was 90.4%; in the test with KM12 colon, 94%.

As for `O=C1C(Cl)=C(Nc2ccc3c(c2NC2=C(Cl)C(=O)c4ccccc4C2=O)C(=O)c2ccccc2C3=O)C(=O)c2ccccc21`, the growth is 28.1% with RPMI-8226 leukemia; 22.3% in the test on OVCAR-8 ovarian; 3.29% (active) in the test with OVCAR-5 ovarian; -12% (active) in the test on OVCAR-4 ovarian; 90.3% in the test with SK-OV-3 ovarian; 6.05% (active) in the test with IGROV1 ovarian. Besides, the growth in the test with OVCAR-3 ovarian is -2.06% (active); with HS 578T breast it was 42.2%; with NCI/ADR-RES ovarian, 7.89% (active); with T-47D breast it was 10.5%; in the test with BT-549 breast, 42.3%; in the test with MDA-MB-435 melanoma, -64.7% (active). Besides, the growth was 24.7% in the test on SW-620 colon, -7.63% (active) in the test on MCF7 breast, 67% in the test on HCC-2998 colon and 39% in the test on KM12 colon.

Consider `CCCCOc1nc2ccc(C)cc2cc1/C=C/C(=O)/C=C/c1ccc2c(c1)OCO2`, for which the growth was 5.04% (active) in the test with RPMI-8226 leukemia; 38.7% in the test with OVCAR-8 ovarian; 131% with OVCAR-5 ovarian; 95.4% in the test with OVCAR-4 ovarian; 106% with SK-OV-3 ovarian; 90.3% in the test on IGROV1 ovarian. For the same compound, the growth was 74.6% with OVCAR-3 ovarian; 101% with HS 578T breast; 91.7% in the test with NCI/ADR-RES ovarian; 62.7% with T-47D breast; 75.9% in the test with BT-549 breast; 35.8% with MDA-MB-435 melanoma. Besides, the growth was 99.5% with SW-620 colon; 37.8% in the test on MCF7 breast; 10.5% with HCT-116 colon; 106% in the test on HCC-2998 colon; 87.3% in the test on KM12 colon.

Consider `CCN(CC)c1ccc2c(c1)Oc1nc(N)c(C#N)c(N)c1C2Sc1ccc(OC)cc1` (centres undefined), for which the growth with RPMI-8226 leukemia is -28.3% (active); in the test with OVCAR-8 ovarian, 5.24% (active); in the test with OVCAR-5 ovarian, 51.9%; with OVCAR-4 ovarian it was 46.2%; in the test with SK-OV-3 ovarian, 34%; with IGROV1 ovarian, -3.83% (active). For the same compound, the growth is -15.1% (active) in the test with OVCAR-3 ovarian; 19.7% in the test on HS 578T breast; 46.9% in the test on NCI/ADR-RES ovarian; 51.8% with T-47D breast; -0.405% (active) with BT-549 breast; -26.8% (active) in the test with MDA-MB-435 melanoma. In addition, the growth is -8.27% (active) in the test with SW-620 colon, 0.303% (active) in the test with MCF7 breast, -49.2% (active) in the test with HCC-2998 colon and -33% (active) in the test on KM12 colon.

In the case of `O=S(=O)(Nc1nccs1)c1ccc(Nc2nc(-c3ccncc3)cs2)cc1`, the growth in the test on RPMI-8226 leukemia was 99.3%; in the test with OVCAR-8 ovarian it was 121%; in the test on OVCAR-5 ovarian, 117%; in the test on OVCAR-4 ovarian it was 115%; with SK-OV-3 ovarian, 108%; in the test with IGROV1 ovarian, 84.1%. The growth with OVCAR-3 ovarian was 118%; in the test on HS 578T breast it was 96.8%; in the test with NCI/ADR-RES ovarian it was 122%; with T-47D breast, 105%; in the test on BT-549 breast it was 125%; with MDA-MB-435 melanoma it was 112%. In addition, the growth with SW-620 colon was 98.1%; in the test on MCF7 breast it was 94.3%; with HCC-2998 colon, 120%; with KM12 colon, 105%.

As for `O=C(O)c1cn(C2CC2)c2cc(N3CCN(Cc4nnc(Nc5ccccc5)o4)CC3)c(F)cc2c1=O`, the growth in the test on RPMI-8226 leukemia was 106%; in the test with OVCAR-8 ovarian it was 108%; in the test with OVCAR-5 ovarian, 94%; in the test on OVCAR-4 ovarian, 101%; with SK-OV-3 ovarian, 108%; in the test with IGROV1 ovarian, 95.9%. Further, the growth in the test on OVCAR-3 ovarian is 101%; in the test with HS 578T breast, 98%; with NCI/ADR-RES ovarian it was 107%; in the test with T-47D breast, 85.4%; in the test with BT-549 breast it was 98.8%; in the test with MDA-MB-435 melanoma it was 97.6%. The growth was 106% with SW-620 colon, 97.7% with MCF7 breast, 103% in the test with HCC-2998 colon and 96.7% with KM12 colon.

As for `C#C[C@@]1(O)[C@@H](CO)O[C@@H](n2ccc3c(N)ncnc32)[C@@H]1O`, the growth is 4.21% (active) in the test with RPMI-8226 leukemia; -21.7% (active) with OVCAR-8 ovarian; 25.6% with OVCAR-5 ovarian; 0.622% (active) with OVCAR-4 ovarian; -7.62% (active) in the test on SK-OV-3 ovarian; 4.28% (active) in the test with IGROV1 ovarian. Moreover, the growth with OVCAR-3 ovarian is 18.2%; in the test with HS 578T breast, 51.6%; with T-47D breast it was -34% (active); in the test with BT-549 breast it was -8.06% (active); in the test on MDA-MB-435 melanoma it was -28.9% (active); with SW-620 colon, 1.33% (active). For the same compound, the growth with MCF7 breast was 3.61% (active); with HCT-116 colon, 5.2% (active); in the test on HCC-2998 colon it was -44.2% (active); in the test on KM12 colon, 0.307% (active).

`O=C1CS/C(=N/c2nnc(-c3ccc(O)cc3)s2)N1`: the growth with RPMI-8226 leukemia was 101%; in the test on OVCAR-8 ovarian it was 109%; in the test on OVCAR-5 ovarian, 103%; with OVCAR-4 ovarian, 110%; in the test on SK-OV-3 ovarian, 82%; with IGROV1 ovarian, 107%. Moreover, the growth in the test with OVCAR-3 ovarian was 107%; with HS 578T breast it was 95.4%; in the test with T-47D breast, 75.3%; with BT-549 breast, 100%; in the test with MDA-MB-435 melanoma, 103%; in the test with SW-620 colon, 107%. The growth with MCF7 breast was 89.3%; in the test with HCT-116 colon it was 99.8%; in the test on HCC-2998 colon, 102%; with KM12 colon, 100%.

Consider `CC(=O)O[C@@H]1C[C@]2(C)[C@H]3[C@H](O)C[C@@H]4C5=CC(C)(C)CC[C@]5(C)CC[C@@]4(C)[C@]3(C)CC[C@H]2C(C)(C)[C@H]1O`, for which the growth is 124% in the test on RPMI-8226 leukemia; 104% in the test on OVCAR-8 ovarian; 106% in the test with OVCAR-5 ovarian; 106% with OVCAR-4 ovarian; 107% with SK-OV-3 ovarian; 106% with IGROV1 ovarian. Moreover, the growth in the test with OVCAR-3 ovarian is 101%; in the test on HS 578T breast it was 99.1%; with NCI/ADR-RES ovarian, 104%; in the test with T-47D breast it was 82.3%; with BT-549 breast, 102%; in the test on MDA-MB-435 melanoma it was 99.8%. Further, the growth is 98.7% in the test with SW-620 colon, 107% in the test on HCC-2998 colon and 105% with KM12 colon.
